Rows were chosen to be rich in hits. Some 0.5% of all compounds tested hit in one or more screens of this group.
Tat export inh = E. coli Tat export inhibitors, primary screen, MC4100, TorA-mCherry reporter, fluorescence, single point; inhibition, % at 10 µM; actives 0.036% (n = 340,000); AID 488895, 2010;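 active means mean replicate inhibition at least 50% and at least half of replicates individually reaching 50%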;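 further: exported cargo escapes ClpAP degradation while cytoplasmic cargo is degraded and loses fluorescence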
phage Ecoli inh = growth loss of phage-infected E. coli, primary screen, RecBCD inhibitor project, absorbance, with phage, HTS. inhibition, % at 11.9 µM. actives 0.26% (n = 360,000). AID 651602, 2012; in the data active means inhibition above about 11%
E coli growth-1 = E. coli growth inhibition, primary screen, OD600. actives 0.21% (n = 330,000). Escherichia coli growth, 23 h; stronger effect = lower value. AID 1053175, 2014. OD600 absorbance (no concentration beside the values);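 active means OD600 absorbance below the run mean of sample wells minus 3.6 SD, in any replicate, cut at about 0.56 in these data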
E coli growth-2 = E. coli V3065 growth inhibition, primary screen, counter-screen for AddAB inhibitor project, absorbance, OD600; actives 0.27% (n = 330,000); 18 h; inhibition, % at 11.9 µM; AID 449728, 2010;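 active means inhibition above the campaign's mean inhibition across all tested compounds plus 3 SD, cut at about 9.9% in these data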;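 further: uninfected addAB+ strain grown without phage in ampicillin broth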
AddAB inh = growth inhibition of E. coli expressing H. pylori AddAB, primary screen, AddAB inhibitor project, absorbance; actives 0.29% (n = 330,000); inhibition, % at 11.9 µM; in the data active means inhibition above about 12%
AddAB confirm = growth loss of phage-infected E. coli expressing H. pylori AddAB, confirmation, AddAB inhibitor project, absorbance, E. coli V3065, T4 phage, triplicate; inhibition, % at 11.9 µM; AID 488942, 2010; OD; T4 phage with gene 2 nonsense mutations; shares compounds with AddAB inh; actives 64% (n = 880);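 active means mean inhibition above a set limit taken from the earlier primary screen, cut at about 13% in these data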;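 further: higher means less bacterial growth since AddAB block lets phage replicate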
RecBCD counter = growth loss of RecBCD+ E. coli with mutant T4 phage, counter-screen for AddAB inhibitor project, absorbance, V66 E. coli; actives 73% (n = 880); shares compounds with AddAB inh; AID 488955, 2010; OD growth; inhibition, % at 11.9 µM;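 active means mean inhibition above the mean of solvent-only control wells plus 3 SD, cut at about 4% in these data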;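 further: optical density read after an 18 h incubation at 37 °C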
bact viab count = bacterial viability inhibition counter-screen, confirmation, counter-screen for AddAB inhibitor project, absorbance | actives 35% (n = 880) | AID 488956, 2010 | absorbance (AddAB counterscreen) | shares compounds with AddAB inh | inhibition, % at 11.9 µM; in the data active means inhibition above about 25%
RecBCD conf = growth loss of phage-infected RecBCD+ E. coli, confirmation, RecBCD inhibitor project, absorbance, E. coli V66, T4 gene 2 phage | inhibition, % at 11.9 µM | shares compounds with phage Ecoli inh | E. coli V66 + T4 2- phage, growth OD | actives 45% (n = 890) | AID 651982, 2013;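 active means mean inhibition over triplicates exceeding the hit threshold derived in the original primary screen, cut at about 11% in these data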
Ecoli viability = E. coli viability inhibition, counter-screen for RecBCD inhibitor project, absorbance, high throughput; absorbance (OD) growth; inhibition, % at 11.9 µM; actives 29% (n = 890); shares compounds with phage Ecoli inh; in the data active means inhibition above about 20%;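 further: E. coli strain V66 grown with compound alone and no phage infection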
AddAB phage OD = growth loss of phage-infected AddAB-carrying E. coli, confirmation, counter-screen for RecBCD inhibitor project, absorbance, E. coli V3065, T4 phage. E. coli expressing H. pylori AddAB + T4 phage, OD growth; gene 2 mutant T4, recBCD-deleted host. actives 45% (n = 890). AID 651984, 2013. shares compounds with phage Ecoli inh. inhibition, % at 11.9 µM;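 active means mean inhibition above the solvent-only control wells' mean plus 3 SD, cut at about 22% in these data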;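 further: higher means less bacterial growth from phage killing when AddAB is blocked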
Hits are given with their value; - = inactive; . = no result shown; ! = not active in a repeat.

SMILES | Tat export inh | phage Ecoli inh | E coli growth-1 | E coli growth-2 | AddAB inh | AddAB confirm | RecBCD counter | bact viab count | others
O=C(Nc1nnc(-c2ccco2)o1)c1cccc(Cl)c1 | - | - | - | - | 14.9 | - | - | -
CC(=NNc1ccccn1)c1ccc(C(C)C)cc1 | . | . | - | . | . | . | . | .
O=C(NN=Cc1cc(Cl)cc([N+](=O)[O-])c1O)C(O)(c1ccccc1)c1ccccc1 | . | . | - | . | . | . | . | .
CS(=O)(=O)c1ccc([C@@H](O)[C@@H](CF)NC(=O)C(Cl)Cl)cc1 | 147 | 85 | . | 85 | 84 | 87 | 90 | 87 | RecBCD conf=92;Ecoli viability=94;AddAB phage OD=84
CC(=O)Nc1cccc(C(=O)/C=C/c2ccc(/C=C/C(=O)c3cccc(NC(C)=O)c3)cc2)c1 | . | - | . | - | - | . | . | .
O=C(COc1ccccc1[N+](=O)[O-])NN=Cc1ccncc1 | . | . | - | . | . | . | . | .
Nc1nc(N)nc(-c2ccc([N+](=O)[O-])o2)n1 | - | 103 | 0.51 | . | . | . | . | . | RecBCD conf=64;Ecoli viability=89;AddAB phage OD=98
Cc1ccc(C=NNC(=O)c2cccc(NC(=O)c3ccccc3Cl)c2)o1 | . | . | - | . | . | . | . | .
Oc1c(N=Nc2ccccn2)ccc2ccccc12 | - | 18 | - | 18 | 20 | 21 | 17 | - | RecBCD conf=12;Ecoli viability=-;AddAB phage OD=26
O=c1c2cc(Br)ccc2nc(-c2cccc(C(F)(F)F)c2)n1O | - | 17 | - | 16 | 16 | - | 16 | - | RecBCD conf=-;Ecoli viability=-;AddAB phage OD=-
Cn1cc(S(=O)(=O)N2CCOCC2)cc1C(=O)Nc1ccc(Cl)cc1 | - | - | - | - | - | . | . | .
CC(=NNC(=O)c1cccc(S(=O)(=O)N2CCCC2)c1)c1ccccc1F | . | . | - | . | . | . | . | .
Cc1cc(C(=O)N/N=C/c2cccs2)n[nH]1 | - | - | . | - | - | . | . | .
CCn1cc(C(=O)NCCCN(C)C)c(=O)c2cc(F)c(N3CCN(C)CC3)cc21 | - | 93 | 0.051 | 99 | 100 | 97 | 90 | 101 | RecBCD conf=70;Ecoli viability=99;AddAB phage OD=101
NC(=NCCCCCCN=C(N)/N=C(\N)Nc1ccc(Cl)cc1)/N=C(\N)Nc1ccc(Cl)cc1 | 155.8! | 105.7! | . | 104.7 | 103.0 | 100.0 | 100.6 | 99.6 | RecBCD conf=103.9;Ecoli viability=104.6;AddAB phage OD=104.0
COc1cccc(-c2cnc(C(O)c3cc(F)cc(Cl)c3)[nH]2)c1 (stereo unspecified) | . | - | . | . | . | . | . | .
O=C(NNC(=O)c1cc2ccccc2o1)c1ccncc1 | - | - | - | - | - | . | . | .
Cc1cc(N/N=C/c2ccc([N+](=O)[O-])o2)nc2ccccc12 | - | - | . | 32 | 50 | 43 | 4.9 | -
O=C(NN=Cc1ccc(O)c(O)c1)C1c2ccccc2Oc2ccccc21 | . | . | - | . | . | . | . | .
O=C(CC1S/C(=N/N=Cc2cccnc2)NC1=O)Nc1ccccc1 (stereo unspecified) | . | . | - | . | . | . | . | .
NCCCn1c(C(=O)c2cc(Cl)c(N)c(Cl)c2)c2ccc([N+](=O)[O-])cc2[n+]1[O-] | - | - | 0.42 | 12 | 15 | . | . | .
CCOc1ccc2oc(C(=O)NNC(=O)c3ccccc3O)c(C)c2c1 | - | 21 | - | 26 | 25 | 15 | 20 | - | RecBCD conf=-;Ecoli viability=-;AddAB phage OD=-
Oc1ccc(N=Nc2ccc3c(c2)OCCO3)c2ncccc12 | - | 11 | - | - | 13 | 13 | 9.6 | - | RecBCD conf=-;Ecoli viability=-;AddAB phage OD=-
COc1cc(NC(=O)CSc2ccc(-c3ccccn3)nn2)cc(OC)c1 | - | 12.7 | - | 13.6 | 13.5 | - | 11.3 | - | RecBCD conf=-;Ecoli viability=-;AddAB phage OD=-
O=C(NNC(=S)Nc1ccc(Cl)c(Cl)c1)c1ccccn1 | - | 16.8 | - | 17.5 | 13.6 | 25.8 | 16.9 | 25.3 | RecBCD conf=13.8;Ecoli viability=-;AddAB phage OD=34.4
SMILES | Tat export inh | phage Ecoli inh | E coli growth-1 | E coli growth-2 | AddAB inh | AddAB confirm | RecBCD counter | bact viab count | others
Cc1ccc(C=N/N=C2/NC(=O)CS2)o1 | . | . | - | . | . | . | . | .
Nc1nc(N)c2cc(S(=O)(=O)c3cccc(C(F)(F)F)c3)ccc2n1 | . | 23.5 | . | . | . | . | . | . | RecBCD conf=31.5;Ecoli viability=27.3;AddAB phage OD=58.8
N#C/C(=C\c1ccc([N+](=O)[O-])o1)c1nc2ccccc2[nH]1 | . | 13.0 | - | 16.6 | 93.5 | 100.1 | 16.0 | 94.3 | RecBCD conf=11.4;Ecoli viability=-;AddAB phage OD=76.5
CC[n+]1c(/C=C/N(C)c2ccccc2)n(-c2ccccc2)c2ccc(-c3nc4ccccc4s3)cc21 | - | . | 0.38 | 35 | 18 | 52 | 6.7 | -
CCCNC(=O)c1cccc(Cn2cc(Br)c([N+](=O)[O-])n2)c1 | - | - | - | 11 | 15 | 31 | - | 32
COc1cc(C=NO)nc(-c2ccccn2)c1 | - | 39 | . | . | . | . | . | . | RecBCD conf=32;Ecoli viability=41;AddAB phage OD=33
COc1ccc(-c2nnc(NC(=O)c3ccc4c(c3)OCCO4)o2)cc1 | - | - | - | - | - | . | . | .
O=C1NC(Cc2c[nH]c3ccccc23)COC(=O)C(Cc2ccc(F)cc2)CC=CCC1CC(=O)N(CCO)Cc1ccccc1 (stereo unspecified) | . | . | - | . | . | . | . | .
COc1cccc(-c2cnc(C(O)c3cc(Cl)cc(Cl)c3)[nH]2)c1 (stereo unspecified) | . | 12 | . | . | . | . | . | . | RecBCD conf=11;Ecoli viability=-;AddAB phage OD=-
Nc1nc(=S)c2[nH]cnc2[nH]1 | - | 66 | . | 77 | 92 | 91 | 60 | 74 | RecBCD conf=57;Ecoli viability=67;AddAB phage OD=84
CCCCNC(=S)Nc1ccc(Cl)cc1 | - | - | - | - | - | . | . | .
Cc1ccc2nc(NN=Cc3ccco3)cc(C)c2c1 | . | . | - | . | . | . | . | .
Cc1ccc(C(=O)N/N=C/c2ccc(-c3ccccc3[N+](=O)[O-])o2)cn1 | - | - | . | - | - | . | . | .
O=C(NCc1cccnc1)Nc1cccc(C(F)(F)F)c1 | - | - | - | . | . | . | . | .
O=C(NCCC1=CCCCC1)C1CCN(C(=O)Cc2ccccc2)CC1 | - | - | - | 98 | 98 | - | - | -
O=c1cc2oc3cc(O)c(O)cc3c(-c3ccccc3[N+](=O)[O-])c-2cc1O | - | 11 | - | 12 | 13 | - | 12 | - | RecBCD conf=-;Ecoli viability=-;AddAB phage OD=-
Nc1nonc1-n1nnc(C(=O)NN=Cc2cc(Br)cs2)c1-c1ccccc1 | . | . | - | . | . | . | . | .

Screening data deposited in PubChem BioAssay by several laboratories.
